Results on 18 compounds are retold here after PubChem BioAssay (NCATS).

Records with an inconclusive call do not appear. The source made the active and inactive calls. Calls come from the whole dose curve; as a rule, active = well fitted curve in the direction sought with a large enough effect; inconclusive = small, poorly fitted or top-dose-only effect, or another doubt; inactive = no such curve, though single readings can be large; an effect the other way counts as inactive or inconclusive.

The nature of experiment [1]: qHTS of pediatric cancer cell lines to identify multiple opportunities for drug repurposing: Confirmatory screen for DAOY cells (AID 1347114). Note: nearly all actives have a fitted effect of over 65% in size. In a few lines: (§1)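 Viability measured as metabolically active cells via CellTiter-Glo luminescence following 48 hours of compound exposure, 11-point dilutions in confirmatory testing. 500-1,000 cells/well plated 5 hours before dosing; controls were DMSO and 2.3 µM bortezomib.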
A general note: Quantitative high-throughput screening tests each substance at several concentrations.

A short description of experiment [2]: qHTS of pediatric cancer cell lines to identify multiple opportunities for drug repurposing: Confirmatory screen for SJ-GBM2 cells (AID 1347116). Note: nearly all actives have a fitted effect of over 60% in size. In a few lines: as §1
Experiment [3] can be described thus: qHTS of pediatric cancer cell lines to identify multiple opportunities for drug repurposing: Confirmatory screen for BT-37 cells (AID 1347117). Note: nearly all actives have a fitted effect of over 55% in size. The following applies: BT-37 pediatric cancer cells, viability; activity change, negative = cytotoxic: at 45.9 µM (top of the series). In outline:
(§2)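 Cells (500-1,000/well) rested 5 h, then received compounds for 48 h; metabolically active cells were measured by CellTiter-Glo luminescence. Final concentrations spanned up to 46 µM (MIPE, 11-point) or 0.59 nM-46 µM (NPC, 8-point) in primary screens, 11-point in follow-ups.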

Experiment [4] is described as follows: qHTS of pediatric cancer cell lines to identify multiple opportunities for drug repurposing: Confirmatory screen for TC32 cells (AID 1347118).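 Note: cells exposed to compound for 48 h before the read; nearly all actives have a fitted effect of over 65% in size.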 In outline:
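Luminescent ATP read-out (CellTiter-Glo) of metabolically active TC32 cells after 48 h exposure. Concentration-response curves came from 11-point (MIPE, 0.78 nM–46 µM) or 8-point (NPC, 0.59 nM–46 µM) primary titrations; follow-up used 11 points.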

Experiment [5] in a line: qHTS of pediatric cancer cell lines to identify multiple opportunities for drug repurposing: Confirmatory screen for MG 63 (6-TG R) cells (AID 1347119). Note: nearly all actives have a fitted effect of over 55% in size. In outline:
as §2

A short description of experiment [6]: qHTS of pediatric cancer cell lines to identify multiple opportunities for drug repurposing: Confirmatory screen for U-2 OS cells (AID 1347122). Note: nearly all actives have a fitted effect of over 65% in size. In outline: as §2
Experiment [7] can be described thus: qHTS of pediatric cancer cell lines to identify multiple opportunities for drug repurposing: Confirmatory screen for RD cells (AID 1347124).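 Note: cells exposed to compound for 48 h before viability readout; nearly all actives have a fitted effect of over 65% in size.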 In a few lines: as §2
Experiment [8] is described as follows: qHTS of pediatric cancer cell lines to identify multiple opportunities for drug repurposing: Confirmatory screen for control Hh wild type fibroblast cells (AID 1347121). Note: nearly all actives have a fitted effect of over 70% in size. In a few lines: as §2
Experiment [9] can be described thus: qHTS of pediatric cancer cell lines to identify multiple opportunities for drug repurposing: Confirmatory screen for NB-EBc1 cells (AID 1347115).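 Note: cells exposed to compound for 48 h before the viability read; nearly all actives have a fitted effect of over 45% in size.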 In outline:
as §2

A short description of experiment [10]: qHTS of pediatric cancer cell lines to identify multiple opportunities for drug repurposing: Confirmatory screen for Rh41 cells (AID 1347123).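 Note: 48 h compound exposure; nearly all actives have a fitted effect of over 60% in size.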 In outline: as §2
Potency is the fitted concentration of half-maximal effect.

On to `COc1cc(O)c2c(c1)C1OC1C[C@H](O)[C@H](O)C(=O)C=CC[C@H](C)OC2=O` (stereo not given in full), for which the Potency was 16.5 µM (active) in experiment [1]; 5.85 µM (active) in experiment [2]; 14.7 µM (active) in [3]; 9.27 µM (active) in [4]; 5.85 µM (active) in experiment [5].
Turning to `CC(C)(N)c1ccc(-c2nc3ccccc3nc2-c2ccccc2)cc1`, the Potency result in [1], in experiment [6] and in experiment [7] was “inactive” in each case. Also, the Potency in [3] is 18.5 µM (active); in experiment [4], 1.47 µM (active).
As to `CC(C)NC[C@@H](C(=O)N1CCN(c2ncnc3c2[C@H](C)C[C@H]3O)CC1)c1ccc(Cl)cc1`, the Potency result in [1], in experiment [2] and in [8] was “inactive” throughout. Also, the figures for the Potency in [4] and in experiment [5] were 4.14 µM (active) and 11.7 µM (active), respectively.
For the compound `NC(=O)Nc1sc(-c2ccc(F)cc2)cc1C(N)=O`, the Potency result in [1], in experiment [2] and in experiment [8] was “inactive” in each case. The Potency in experiment [4] is 5.22 µM (active); in [5], 11.7 µM (active); in experiment [6], 14.7 µM (active).
`Nc1nc2c(c(=O)[nH]1)N(C=O)[C@H](CNc1ccc(C(=O)N[C@@H](CCC(=O)O)C(=O)O)cc1)CN2`: the Potency result in experiment [1], in [9], in experiment [2], in [3], in [5] and in [6] was “inactive” each time. The Potency result in experiment [10] and in experiment [7] was “inactive” throughout. The Potency in [4] is 10.4 µM (active).
For `O=C1c2c(O)cccc2[C@@H]([C@@H]2O[C@H](CO)[C@@H](O)[C@H](O)[C@H]2O)c2cc(CO)cc(O)c21`, the Potency entry in experiment [1] and in experiment [8] was “inactive” in each case.
As to `C=CC(=O)N1CCc2ccc(-n3c(=O)ccc4cnc5ccc(-c6cnn(C)c6)cc5c43)cc21`, the Potency was 9.27 µM (active) in experiment [1]; 9.27 µM (active) in experiment [2]; 4.65 µM (active) in [3]; 5.22 µM (active) in [4]; 5.22 µM (active) in [6]; 10.4 µM (active) in experiment [7].
Regarding `Cc1ccc([N+](=O)[O-])cc1S(=O)(=O)N(C)N=Cc1cnc2ccc(Br)cn12`, the Potency in experiment [1] was 0.329 µM (active); in experiment [9], 0.293 µM (active); in experiment [2], 0.465 µM (active); in [3], 0.329 µM (active); in experiment [4] it was 0.293 µM (active); in experiment [6], 7.37 µM (active). Also, the values for the Potency in experiment [10] and in experiment [7] were 0.329 µM (active) and 4.65 µM (active), respectively.
In the case of `CC[C@]12C=CCN3CC[C@@]4(c5cc([C@@]6(C(=O)OC)C[C@H]7C[C@@H](C(C)(F)F)CN(Cc8c6[nH]c6ccccc86)C7)c(OC)cc5N(C)[C@H]4[C@@](O)(C(=O)OC)[C@H]1OC(C)=O)[C@@H]32`, the Potency entry in experiment [1], in experiment [9], in experiment [2], in experiment [3], in experiment [5] and in experiment [8] was “inactive” each time. The Potency result in [6] and in experiment [7] was “inactive” throughout. In addition, in experiment [4], the Potency was 9.27 µM (active).
Take `CC(C)(O)Cn1c(NC(=O)c2ccc(-c3cn[nH]c3)s2)nc2cc(CN3CCOCC3)ccc21`: the Potency in [1] is 2.61 µM (active); in experiment [9] it was 1.04 µM (active); in experiment [2], 1.17 µM (active); in experiment [3], 0.737 µM (active); in experiment [4], 1.31 µM (active); in [5] it was 1.17 µM (active). The Potency was 5.22 µM (active) in [8], 1.17 µM (active) in experiment [6], 0.585 µM (active) in experiment [10] and 0.827 µM (active) in experiment [7].
As for `CCOC(=O)[C@@H](N)Cc1ccc(-c2cc(O[C@H](c3ccc(Cl)cc3-n3ccc(C)n3)C(F)(F)F)nc(N)n2)cc1`, the Potency entry in experiment [1], in experiment [2] and in experiment [8] was “inactive” throughout. Also, the Potency in [4] was 23.3 µM (active); in experiment [10], 14.7 µM (active).
`C[C@@]12C(=O)OC(=O)[C@@]1(C)C1CCC2O1`: the Potency in [1] is 2.61 µM (active); in experiment [2], 6.57 µM (active); in experiment [3], 2.08 µM (active); in experiment [4] it was 3.69 µM (active); in [5] it was 1.47 µM (active); in [6], 1.85 µM (active). Also, the Potency in experiment [7] was 4.14 µM (active).
In the case of `CN[C@H]1[C@@H](O)[C@@H]2O[C@@H]3O[C@H](C)CC(=O)[C@]3(O)O[C@@H]2[C@@H](NC)[C@H]1O`, the Potency result in [1], in [2], in experiment [3], in experiment [8], in experiment [6] and in experiment [10] was “inactive” in each case. Besides, the Potency entry in [7] is “inactive”.
As to `O=C(C=Cc1ccc(CN(CCO)CCc2c[nH]c3ccccc23)cc1)NO`, the Potency is 0.261 µM (active) in experiment [1], 0.165 µM (active) in experiment [6] and 0.0585 µM (active) in experiment [10].
As for `CC(C(C)N1CC(=O)NC(=O)C1)N1CC(=O)NC(=O)C1` (stereo not given), the Potency result in experiment [1], in experiment [8], in experiment [6] and in experiment [7] was “inactive” throughout. In addition, the Potency in experiment [3] is 9.27 µM (active); in [4], 4.14 µM (active); in [5] it was 5.22 µM (active).
For the compound `C=CC(=O)Nc1cccc(Nc2nc(NC3CCC(N(C)C)CC3)nc3c2ncn3C(C)C)c1` (stereo not given), the Potency was 3.29 µM (active) in [1]; 7.37 µM (active) in experiment [9]; 4.65 µM (active) in [2]; 0.827 µM (active) in [3]; 0.657 µM (active) in [4]; 3.69 µM (active) in experiment [5]. Moreover, the Potency was 5.22 µM (active) in experiment [6] and 0.737 µM (active) in experiment [7]. The Potency result in experiment [8] was “inactive”.
`CCN(CC)Cc1ccc2cc(COC(=O)Nc3ccc(C(=O)NO)cc3)ccc2c1`: the Potency entry in experiment [1], in [2], in experiment [3], in experiment [4], in experiment [5] and in [6] was “inactive” each time. Further, in experiment [10], the Potency result is “inactive”.
With `N#Cc1c(C2CCNCC2)cc(-c2c(O)cccc2OCC2CC2)nc1N`, the values for the Potency in experiment [1] and in experiment [10] were 16.5 µM (active) and 3.29 µM (active), respectively. In addition, the Potency result in [9], in experiment [4] and in experiment [8] was “inactive” throughout.
